# According to PubChem BioAssay AID431 (Sanford-Burnham Center for Chemical Genomics, 2006):
# Among all 63,000 compounds or so, about 1,100 (1.7%) were called active.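 The calls were made as follows: active = compounds whose percent cytotoxicity in the single-dose primary screen, scaled between solvent and toxic-drug controls, exceeds 50; inactive = the rest.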 The entries come from a sample that favours actives as a whole. Measured potencies and affinities stand elsewhere.
# Assay: cytotoxicity in KRAS-transformed pancreatic duct cells, primary screen, cell-based, fluorescence, HTS (AID 431);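 also: 0% = DMSO solvent wells and 100% = doxorubicin-treated wells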
# Conditions: HPDE-C7K KRASV12 cells, Alamar Blue viability, 48 h; at 10 µM; stronger effect = higher value
row,SMILES,cytotoxicity
1,O=C1CC(c2cccs2)c2cc3c(cc2N1)OCCO3 (centres undefined),2.9% (inactive)
2,CCN(CCCNC(=O)CCCn1c(=O)[nH]c2ccccc2c1=O)c1cccc(C)c1,-2.5% (inactive)
3,Cc1onc(-c2ccccc2)c1C(=O)NCc1ccco1,9% (inactive)
4,COC(=O)c1ccc(-c2nc3ccccc3o2)cc1,-20.7% (inactive)
5,COc1ccc(-c2cc(C(F)(F)F)nc(SCCC(=O)NCc3ccco3)n2)cc1,-8.8% (inactive)
6,COc1ccc(Nc2nc(OC)nc(N3CCN(c4ccc(OC)cc4)CC3)n2)cc1,8.4% (inactive)
7,CC1CCCN(c2nc3ccccc3nc2C(C#N)S(=O)(=O)c2ccccc2)C1 (centres undefined),47.8% (inactive)
8,Cc1csc(NC(=O)C(Cc2ccccc2)n2cccc2)n1 (centres undefined),15% (inactive)
9,CCOc1ccc2c(c1)N(C(=O)CN1C(=O)CCC1=O)C(C)(C)C=C2C,-12.2% (inactive)
10,O=S(=O)(c1ccc2nc(Cc3ccccc3)[nH]c2c1)N1CCOCC1,2.7% (inactive)
11,O=C(COCCOCC(=O)N(c1ccccn1)C1CCCCC1)N(c1ccccn1)C1CCCCC1,-24% (inactive)
12,COCCn1nnnc1SCC(=O)N1CCCCC1,-12.2% (inactive)
13,CC(C)(C)c1cc(NC(=O)c2cccnc2)no1,-7.8% (inactive)
14,c1ccc(-n2c(-c3ccco3)nnc2N2CCOCC2)cc1,-4.7% (inactive)
15,CCOC(=O)N1CCC(NC(=O)c2csc3c2CCCC3)CC1,-1.5% (inactive)
16,CCCCNC(=O)C(C#N)c1nc2ccccc2nc1N1CCCC1 (centres undefined),-16.3% (inactive)
17,N#CC1=C(N)OC2=C(C(=O)CCC2)C1c1ccc(OC(=O)N2CCOCC2)cc1 (centres undefined),-4.6% (inactive)
18,O=C(CN1CCN(C(=O)c2ccco2)CC1)Nc1ccccc1-c1ccccc1,3% (inactive)
19,COc1ccc(-c2nc(N)nc(C)c2Oc2ccccc2Br)c(O)c1,92.6% (active)
20,Cc1nn(Cc2ccc(C(=O)NC3CCCCC3)o2)c(C)c1Br,10.5% (inactive)
21,COc1ccc(N2CC(O)=C(c3nc4ccccc4s3)C2=N)cc1,9.4% (inactive)
22,COc1ccc(C2C3=C(Nc4ncnn42)c2ccccc2CCC3)cc1 (centres undefined),-11.9% (inactive)

row,SMILES,cytotoxicity
1,CC(C)(C)c1ccc(OCC(=O)NCc2ccco2)c(Br)c1,84.5% (active)
2,CCNC(=O)CCC(=O)Nc1cc(Cl)ccc1C,-14.8% (inactive)
3,Cc1c(C(=O)N2CCN(C)CC2)oc2c1C(=O)CC(C)(C)C2,-40.9% (inactive)
4,COc1ccc(C)cc1N(CC(=O)NC1CCCC1)C(=O)CCC(=O)Nc1cc(C)on1,-5.7% (inactive)
5,CCOc1ccccc1Nc1ccc(C(=O)O)cc1NC(C)=O,0.6% (inactive)
6,CCOC(=O)c1[nH]c(C)c(/C(O)=C2\C(=O)C(=O)N(CCCn3ccnc3)C2c2ccncc2)c1C (centres undefined),11.3% (inactive)
7,Cc1ccc(C2C(C#N)=C(N)Oc3nc(-c4ccccc4)[nH]c32)o1 (centres undefined),0.6% (inactive)
8,COc1cc(C2Nc3cccc4cccc(c34)N2)cc(OC)c1O,41.5% (inactive)
9,COC(=O)c1ccc(C2/C(=C(\O)c3ccc(OC)c(C)c3)C(=O)C(=O)N2c2cc(C)on2)cc1 (centres undefined),13.9% (inactive)
10,COC(=O)C1CCN(C(=O)COC(=O)Cc2c[nH]c3ccccc23)CC1,2.5% (inactive)
11,O=C(CSc1nnc(-c2c[nH]c3ccccc23)o1)N(Cc1ccccc1)c1ccc(F)cc1,53.4% (active)
12,O=C(COc1ccc2ccccc2c1Br)N1CCOCC1,-30.2% (inactive)
13,COc1ccc(-c2onc(C)c2-c2ccccc2)c(O)c1,15.1% (inactive)
14,O=S(=O)(c1ccc2ccccc2c1)N1CCCCC1,5.8% (inactive)
15,CC(c1ccco1)N(C(=O)C12CC3CC(CC(C3)C1)C2)c1ccccn1 (centres undefined),-19.3% (inactive)
16,CCOc1ccc2[nH]c(=O)c(CN(CCOC)C(=O)N3CCOCC3)cc2c1,5.7% (inactive)
17,CCOCC(=O)Nc1nc2ccc(OCC)cc2s1,4.3% (inactive)
18,CC(=O)N(c1ccc2oc(=O)sc2c1)S(=O)(=O)c1cccs1,14.7% (inactive)
19,COCCOC(=O)c1[nH]c2c(c1C)C(=O)CC(c1ccco1)C2 (centres undefined),65.5% (active)
20,OCCNCC(O)Cn1ccc2ccccc21 (centres undefined),-4.4% (inactive)
21,c1ccc2c3c([nH]c2c1)-c1[nH]ncc1CC3,50.2% (active)
22,CCc1nnc(NC(=O)c2ccc(S(=O)(=O)N(CC)Cc3ccccc3)cc2)o1,33% (inactive)

row,SMILES,cytotoxicity
1,CCOC(=O)N1CCC(NC(=O)c2cc(C(=O)Nc3ccc(OCC)cc3)ccc2CO)CC1,1.5% (inactive)
2,CCOc1cc(S(=O)(=O)NCCN2CCOCC2)c(C)cc1C,-17.8% (inactive)
3,CCc1ccc(-c2cn(-c3nc(C)cc(C)n3)c(=N)o2)cc1,54.8% (active)
4,O=C1c2ccccc2-c2nccnc21,-3.8% (inactive)
5,CC1N=C2c3ccccc3N=C(SCc3cc(=O)n4cc(Cl)ccc4n3)N2C1=O (centres undefined),5.7% (inactive)
6,Cc1nc2ccccn2c(=O)c1CCN1CCC(C(=O)c2ccc(F)cc2)CC1,10.8% (inactive)
7,COc1cccc(C2=CC(c3ccccc3)n3nnnc3N2)c1 (centres undefined),43.2% (inactive)
8,COc1ccc(Cn2c(-c3ccco3)nc3oc4ccccc4c(=O)c3c2=O)cc1,8.5% (inactive)
9,O=C1c2ccccc2C(O)N1Cc1ccco1 (centres undefined),-9% (inactive)
10,O=C(c1cc2cc(Br)ccc2oc1=O)N1CCN(c2ccccn2)CC1,-8.8% (inactive)
11,Cc1ccc(CNS(=O)(=O)c2ccc3oc(C(=O)O)c(C)c3c2)cc1,1.5% (inactive)
12,Cc1cc(C)n(S(=O)(=O)c2cccc(Cl)c2Cl)n1,-9.2% (inactive)
13,CCOC(=O)N1CCC(NC(=O)C2CCC(CNS(=O)(=O)c3ccc(OC)cc3)CC2)CC1 (centres undefined),0.5% (inactive)
14,Cc1sc2nc(CN3CCOCC3)nc(N3CCC(C(N)=O)CC3)c2c1C,2.3% (inactive)
15,O=C(COC(=O)CCC1CCCC1)Nc1ccc(Cl)cn1,-7.1% (inactive)
16,CCCc1ccc(Oc2cn[nH]c2-c2ccc(O)c(C)c2O)cc1,119% (active)
17,COC(=O)c1c(NC(=O)c2cccs2)sc2c1CCC(C)C2 (centres undefined),5.5% (inactive)
18,COc1ccc2nc(SCC(N)=O)[nH]c2c1,-17.7% (inactive)
19,C=CCn1c(=N)c(C(=O)OC)cc2c(=O)n3cccc(C)c3nc21,-26.9% (inactive)
20,CCOc1cc(C)c(Cl)cc1S(=O)(=O)n1cnc2ccccc21,7.1% (inactive)
